This passage reports Potency and outcome results from PubChem BioAssay (Tox21).

Values joined by “and” are separate entries in the source; they are usually repeats but may differ in a detail not shown here. Equal entries are not always repeated. Records with an inconclusive call do not appear. Where a structure was tested more than once in an assay, its records may differ in their call. Active and inactive are the calls of the source. Unless noted, the call rests on the fitted dose curve; in most records, active means well fitted curve in the direction sought with a large enough effect in the repeat runs; inconclusive means weak or mixed curves; inactive means no such curve, though single readings can be large; an effect the other way counts as inactive or inconclusive.

Assay [1] in a line: qHTS assay to identify small molecule agonists of the vitamin D receptor (VDR) signaling pathway - cell viability counter screen (AID 743224). Further: nearly all actives have a fitted effect of over 50% in size. Further: potency means the concentration at half of the fitted maximal effect. The method, boiled down: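 Cells: VDR-bla, 2,000/well, settled 4 h. Treatment: compounds in DMSO, 16 h, 37C/5% CO2. Readout: CellTiter-Glo luminescence after 30 min RT.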
Background: In qHTS, concentration-response curves come from the screen itself.

Assay [2] can be described thus: qHTS assay to identify small molecule antagonists of the vitamin D receptor (VDR) signaling pathway - cell viability counter screen (AID 743225). Further: nearly all actives have a fitted effect of over 50% in size. Further: potency means the concentration at half of the fitted maximal effect. The procedure, abridged: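 HEK293T VDR-bla; cpd + 1a,25-(OH)2D3 3 nM final, 16 h 37C/5% CO2; B/G FRET substrate 2 h RT; then CellTiter-Glo 30 min RT, luminescence.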
Assay [3] in a line: qHTS assay to identify small molecule agonists of the NFkB signaling pathway (AID 1159509; active means well fitted curve in the direction sought with a large enough effect in the signal ratio in the repeat runs, not every such curve was filed as active; the % refers to the signal ratio; further: series mostly up to about 61 µM). The procedure, abridged: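 Readout: FRET fluorescence, 405 nm excitation, 460/530 nm emission; beta-lactamase expression disrupts FRET. Cells: ME-180 stably carrying NF-kB-driven bla reporter. Compound exposure 5 hr, 37 C, 5% CO2.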
Assay [4] in a line: qHTS assay to identify small molecule agonists of the endoplasmic reticulum stress response signaling pathway (AID 1159516; active means well fitted activation curve with a large enough effect in the signal ratio in the repeat runs, not every such curve was filed as active; the % refers to the signal ratio). The procedure, abridged:
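Cells are seeded at 1,500 per well and incubated overnight. Compounds in DMSO are added for 5 hr at 37 C, then beta-lactamase FRET substrate for 2 hr at room temperature, and fluorescence at 460 and 530 nm is measured.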

A short description of assay [5]: qHTS assay to identify small molecule antagonists of the retinoid-related orphan receptor gamma (ROR-gamma) signaling pathway - cell viability counter screen (AID 1159520). Further: nearly all actives have a fitted effect of over 50% in size. The procedure, abridged:
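Cytotoxicity was read from cellular ATP (CellTiter-Glo luminescence) after 16 hr at 37 C with 1 uM doxycycline induction. The inducer was added 2 hr after compound transfer to Tet-on ROR gamma CHO cells.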

For assay [6], the target named is Nuclear receptor ROR-gamma (Homo sapiens) (UniProt P51449). Nature of the assay: qHTS assay to identify small molecule antagonists of the retinoid-related orphan receptor gamma (ROR-gamma) signaling pathway (AID 1159521;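 further: CHO cells with doxycycline inducible ROR-gamma driving an RORE luciferase reporter; top concentration of the series differs between compounds; nearly all actives have a fitted effect of over 50% in size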). The procedure, abridged: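 Cells were plated, rested 4 h at 37 C, exposed to compounds for 2 h, then given 1 uM final doxycycline hyclate to induce RORγ expression. After 16 h, ONE-Glo luminescence from the ROR response element reporter was measured.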

A short description of assay [7]: qHTS assay to identify small molecule agonists of the AP-1 signaling pathway - cell viability counter screen (AID 1159525; calls by dose curve; further: nearly all actives have a fitted effect of over 55% in size). The method, boiled down:
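Intracellular ATP by Cell Titer Glo luminescence (30 min, RT) in the same ME-180 AP-1-bla wells after the 5 h compound exposure at 37 °C. Normalised to tetra n-octyl ammonium bromide and DMSO controls.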

Assay [8] can be described thus: qHTS assay to identify small molecule agonists of the AP-1 signaling pathway (AID 1159526; calls by dose curve).
Assay [9] can be described thus: qHTS assay to identify small molecule agonists of the RXR signaling pathway - cell viability counter screen (AID 1159529). Further: nearly all actives have a fitted effect of over 50% in size. Further: potency means the concentration at half of the fitted maximal effect. The method, boiled down:
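Steps: seed RXR-alpha-UAS-bla HEK 293T cells in assay medium containing 2% charcoal-stripped FBS; incubate 5 hr; add compounds in DMSO; incubate 16 hr at 37 C; after the bla read, add CellTiter-Glo and read luminescence at 30 min.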

Assay [10] can be described thus: qHTS assay to identify small molecule antagonists of the retinoic acid receptor (RAR) signaling pathway (AID 1159552; further: nearly all actives have a fitted effect of over 50% in size). The procedure, abridged:
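Retinol at 1 uM final stimulated RARE-luciferase expression in C3RL4 cells exposed to test compounds for 6 hr at 37 C. Reduced luminescence, read 30 min after detection reagent, indicated pathway antagonism.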

A short description of assay [11]: qHTS assay to identify small molecule agonists of the retinoic acid receptor (RAR) signaling pathway (AID 1159553). Further: potency means the concentration at half of the fitted maximal effect. The method, boiled down:
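Seed C3RL4 reporter cells at 1,000 per well and incubate overnight at 37 C. Add compounds in DMSO, incubate 6 hr. Add luciferase reagent, wait 30 min at room temperature, read luminescence.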

Assay [12] can be described thus: qHTS assay to identify small molecule agonists of the endoplasmic reticulum stress response signaling pathway - cell viability counter screen (AID 1159517; calls by dose curve; further: nearly all actives have a fitted effect of over 50% in size; further: potency means the concentration at half of the fitted maximal effect). The procedure, abridged: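 After overnight attachment, ESRE-bla HeLa cells were treated with Tox21 library compounds for 5 hr. CellTiter-Glo luminescence, read 30 min post-addition at room temperature, reported viability.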

Assay [13] is described as follows: qHTS assay to identify small molecule antagonists of the retinoid acid receptor (RAR) signaling pathway - cell viability counter screen (AID 1159551). Further: nearly all actives have a fitted effect of over 35% in size. Further: potency means the concentration at half of the fitted maximal effect. The procedure, abridged:
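Cells (C3RL4) are plated, incubated overnight, dosed with compound in DMSO, then given retinol at 1 uM final. After 6 h at 37 C, CellTiter-Glo is added and luminescence read following 30 min at room temperature.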

The nature of assay [14]: qHTS assay to identify small molecule agonists of the NFkB signaling pathway - cell viability counter screen (AID 1159515; calls by dose curve; further: series mostly up to about 61 µM; nearly all actives have a fitted effect of over 55% in size). The procedure, abridged: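 Cells are seeded (2,000 NFkB-bla ME-180 per well), rested overnight, and dosed with DMSO-dissolved compounds for 5 hr at 37 C. Viability is then read by CellTiter-Glo luminescence after 30 min at room temperature.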
Assay [15] addresses Retinoic acid receptor RXR-alpha (Homo sapiens) (UniProt P19793). Put plainly: qHTS assay to identify small molecule agonists of the RXR signaling pathway (AID 1159527; calls by dose curve; further: nearly all actives have a fitted effect of over 35% in size). The method, boiled down:
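Cells plated at 2,000/well, rested 5 hr at 37 C, pin-dosed with DMSO compound solutions, incubated 16 hr, then loaded with B/G FRET substrate for 2 hr at RT before dual-emission fluorescence reading.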

Assay [16] can be described thus: qHTS assay to identify small molecule agonists of the estrogen related receptor (ERR) signaling pathway (AID 1224820). The method, boiled down:
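Luminescence readout (One-Glo, 30 min RT) from NTP-supplied ERR cell line exposed to compounds for 18 h at 37 C. Cells seeded 2,000 per well and pre-incubated 6 h before pin-tool compound transfer.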

Assay [17] can be described thus: qHTS assay to identify small molecule antagonists of the estrogen related receptor signaling pathway with the pleiotropic PPARgamma coactivator (PGC) cell viability counter screen (AID 1224822;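 further: series mostly up to about 46 µM; viability read after 17.5 h compound exposure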). The method, boiled down: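 Multiplexed viability counter screen run in PGC/ERR cells treated with compounds for 17.5 h at 37 C; live-cell protease signal measured by CellTiter-Fluor fluorescence.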

Chain of Retinoic acid receptor RXR-alpha (Homo sapiens) (P19793 whole entry, looked up): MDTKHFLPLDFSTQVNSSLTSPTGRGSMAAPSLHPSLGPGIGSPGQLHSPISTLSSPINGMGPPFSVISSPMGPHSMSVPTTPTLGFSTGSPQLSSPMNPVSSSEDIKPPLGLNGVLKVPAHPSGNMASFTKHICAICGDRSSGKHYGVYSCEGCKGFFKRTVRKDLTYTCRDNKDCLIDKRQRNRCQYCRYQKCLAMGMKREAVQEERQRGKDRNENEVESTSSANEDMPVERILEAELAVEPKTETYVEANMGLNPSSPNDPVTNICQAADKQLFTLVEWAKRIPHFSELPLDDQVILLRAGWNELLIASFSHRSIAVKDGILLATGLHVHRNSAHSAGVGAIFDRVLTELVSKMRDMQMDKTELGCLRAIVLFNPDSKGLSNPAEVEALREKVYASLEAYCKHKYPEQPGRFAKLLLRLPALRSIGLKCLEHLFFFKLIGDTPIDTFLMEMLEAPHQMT

Take `S=c1nc[nH]c2nc[nH]c12`: the Potency in assay [1] is 15.1 µM (active) and 10.6 µM (active); in [2], 4.25 µM (active); in assay [9] it was 3.01 µM (active). Also, the outcome in [3] and in assay [4] was inactive. For the same compound, the Potency entry in [5], in [6], in assay [7], in assay [8], in assay [10] and in assay [11] was “inactive” each time.
Regarding `C=C1CC[C@H](O)CC1=C/C=C1\CCC[C@]2(C)[C@@H]([C@H](C)/C=C/[C@H](C)C(C)C)CC[C@@H]12`, the Potency result in [2], in [12], in assay [7], in [13] and in assay [10] was “inactive” throughout. Further, the result in assay [3] and in assay [4] was inactive. In addition, the Potency is 24.5 µM (active) in [9] and 61.1 µM (active) in assay [11].
As to `CCCCCCCCCCCCN`, the Potency entry is “inactive and 49 µM (active)” in [1]; “inactive and 54.9 µM (active)” in [2]; 11.1 µM (active) and 21.9 µM (active) and 19.8 µM (active) in [12]; 21.9 µM (active) and inactive in assay [9]; “inactive and 68.6 µM (active)” in assay [13]. For the same compound, the call in assay [3] and in assay [14] was inactive. Besides, the Potency entry in assay [5], in assay [6], in assay [8] and in assay [15] was “inactive” each time.
Turning to `C[C@@H]1O[C@@H](OC[C@H]2O[C@@H](Oc3c(-c4ccc(O)c(O)c4)oc4cc(O)cc(O)c4c3=O)[C@H](O)[C@@H](O)[C@@H]2O)[C@H](O)[C@H](O)[C@H]1O`, the Potency result in [1], in assay [2], in [12], in assay [5], in [6] and in assay [8] was “inactive” throughout. The Potency entry in assay [15], in [9], in [13], in [10] and in [11] was “inactive” throughout. In addition, the result in [3] and in assay [14] was inactive.
`CN(CCOc1ccc(CC2SC(=O)NC2=O)cc1)c1ccccn1` (configuration not stated): in [3], the result was inactive. Further, the Potency entry in assay [12], in assay [5], in assay [6], in [8], in assay [9] and in assay [13] was “inactive” each time.
With `CS(=O)(=O)Nc1ccc([N+](=O)[O-])cc1Oc1ccccc1`, the Potency result in assay [1], in assay [2], in assay [12], in assay [5], in assay [8] and in [15] was “inactive” each time. Also, the Potency result in assay [9], in assay [13] and in assay [16] was “inactive” in each case. Also, the outcome in [3], in assay [14] and in [17] was inactive.
For the compound `Clc1ccc(Cl)c(Cl)c1Cl`, the Potency result in assay [1], in assay [2], in [12], in assay [5], in [6] and in assay [8] was “inactive” throughout. Besides, the Potency entry in assay [9] and in [13] was “inactive” in each case. The result in [3] and in assay [14] was inactive.
As to `CCCCNC(N)=O`, the Potency result in assay [1], in [2], in assay [12], in assay [5], in [6] and in [7] was “inactive” each time. For the same compound, the Potency entry in assay [8], in [15], in assay [9], in [13], in [10] and in assay [11] was “inactive” in each case. The call in assay [3] and in assay [14] was inactive.
For `CC1(C)CC(N=C=O)CC(C)(CN=C=O)C1` (configuration not stated), the Potency entry in [1], in [2], in assay [12], in assay [5], in [6] and in assay [8] was “inactive” throughout. The Potency result in assay [15], in assay [9], in assay [13], in assay [10] and in assay [11] was “inactive” each time. The compound was called inactive in [3].
As to `CCC(C)C=O` (configuration not stated), the Potency entry in assay [1], in [2], in [12], in [5], in [6] and in assay [7] was “inactive” in each case. The Potency entry in assay [8], in assay [15], in [9], in assay [13], in [10] and in assay [11] was “inactive” throughout. The compound was classed as inactive in assay [3] and in assay [4].
Consider `CCCCCCC(C)(C)S`, for which the Potency result in [1], in assay [2], in assay [12], in assay [5], in assay [6] and in assay [7] was “inactive” throughout. For the same compound, the Potency result in [8], in assay [15], in assay [9], in assay [13], in [10] and in assay [11] was “inactive” throughout. Moreover, the call in [3] and in assay [14] was inactive.
